A selection: hits, their analogues and other compounds. The true share with any hit is near 5.4%.
Calb FLC: C. albicans growth modulation with fluconazole; C. albicans CaCi-2 (fluconazole-resistant clinical isolate) + fluconazole, Alamar Blue growth, 48 h; hit rate 0.57% among 300,000; growth inhibition, % (test concentration not listed);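 active = growth inhibition above about 58% in most replicates, limit read from the data, passing the limit was not always enough; inconclusive = exactly half the replicates above a set limit; inactive = most replicates below a set limit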;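 also: all wells also contain fluconazole at 8 µg/ml as a sub-toxic cotreatment; 0% = median of DMSO wells and 100% = median of geldanamycin control wells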
CSC inhib: blocks cancer stem cells. cancer stem cell-like cells viability, luminescence. inhibition, % at 7.5 µM. hit rate 1.1% among 300,000; in the data active = inhibition above about 75%; inconclusive = no clear call, values can overlap the other calls; tested in HMLE shEcad cells
ALR H2O2 inh: blocks human ALR sulfhydryl oxidase activity. P55789. purified ALR, DTT oxidation, H2O2 HRP-luminol luminescence. inhibition, % (test concentration not listed). hit rate 3.8% among 290,000. AID 485317;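 active = mean replicate inhibition above about 79%, with every replicate also reaching it, limit read from the data; inconclusive = only one of the two criteria met; inactive = mean below limit and not every replicate reaching it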
PP5 primary: blocks human protein phosphatase 5 activity; P53041; purified PP5c, OMFP substrate fluorescence; inhibition, % at 6.7 µM; hit rate 0.18% among 320,000; AID 1987;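 active = inhibition above the campaign's mean inhibition across all tested compounds plus 3 SD, cut at about 9.5% in these data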;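 also: 0% = DMSO only and 100% = 100 µM cantharidin control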
Target sequence (P53041 whole entry, looked up): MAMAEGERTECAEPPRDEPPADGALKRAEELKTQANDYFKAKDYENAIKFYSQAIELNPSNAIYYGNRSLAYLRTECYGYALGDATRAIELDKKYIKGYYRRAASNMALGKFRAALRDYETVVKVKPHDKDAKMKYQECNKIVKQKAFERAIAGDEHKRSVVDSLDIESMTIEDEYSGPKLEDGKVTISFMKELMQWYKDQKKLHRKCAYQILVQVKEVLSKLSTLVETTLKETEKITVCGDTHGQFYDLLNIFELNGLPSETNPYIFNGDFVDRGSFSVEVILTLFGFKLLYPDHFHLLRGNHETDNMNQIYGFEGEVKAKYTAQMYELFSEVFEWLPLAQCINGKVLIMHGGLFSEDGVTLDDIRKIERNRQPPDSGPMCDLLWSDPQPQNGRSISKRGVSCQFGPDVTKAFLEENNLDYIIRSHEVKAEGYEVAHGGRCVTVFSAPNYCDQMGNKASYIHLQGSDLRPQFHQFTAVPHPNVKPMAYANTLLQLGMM
PP1 inh: counter-screen for PP5 inhibitors: inhibitors of human PP1-alpha. P62136. purified PP1alpha, OMFP fluorescence. inhibition, % at 6.7 µM. hit rate 0.9% among 320,000. AID 2235;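 active = inhibition above the mean inhibition of all tested compounds plus 3 SD, computed separately for each screening campaign, cut at about 15% in these data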
The depositor's hits bear a star; u = inconclusive; x = no result given; ! = a repeat was not active.

SMILES | Calb FLC | CSC inhib | ALR H2O2 inh | PP5 primary | PP1 inh
CN(C)CC(O)COc1cc2ccccc2cc1C(=O)N1CCCCC1 (stereo not drawn) | 103* | -15 | -25 | 3 | 0
CCCCC1CCC(C(=O)N(CCOC)c2c(N)n(CCCC)c(=O)[nH]c2=O)CC1 (stereo not drawn) | 10 | -13 | -2 | -2 | -6
COc1cc(C(=O)O/N=C2\C=CC(=O)C(C)=C2)cc(OC)c1OC | 21 | 28 | 98* | 0 | -3
COc1ccc(-c2n[nH]c(=S)n2-c2ccc3c(c2)OCCO3)cc1OC | 8 | -10 | -3 | -1 | -3
CCn1c(N)c(C(=O)NCc2ccc3c(c2)OCO3)sc1=S | -1 | x | 99* | 1 | -4
CCCCN(CCCNC(=O)c1c(C)cc(=O)oc1C)c1ccccc1 | 15 | 6 | 99* | 4 | -2
O=C(CSc1nnc(-c2ccccn2)n1Cc1ccco1)c1ccc(Cl)cc1 | 19 | -3 | 97* | 0 | 11
COc1ccc(CCNC(=O)C2CCC(=O)N(C3CCCCCC3)C2)cc1 (stereo not drawn) | -18 | 2 | 0 | -1 | 2
Cc1nc(NC(=O)c2ccco2)sc1-c1csc(Nc2ccc(Cl)cc2)n1 | 4 | 91* | -16 | 3 | -9
Cc1cccc(NC(=S)NNc2ncc(C(F)(F)F)cc2Cl)c1 | u | -18 | 8 | 3 | 2
O=C(Cn1cnc([N+](=O)[O-])n1)N/N=C/c1ccc(O)cc1O | -20 | 80* | 72 | -2 | -3
CC(=O)NCCCc1c[nH]c2ccc(Cl)cc12 | 9 | x | 98* | 1 | -1
O=C(CN1CCN(c2ccc(F)cc2)CC1)NCc1ccc(F)cc1 | -4 | 2 | x | 0 | 2
CSc1ccccc1NC(=O)CN(C)C(=O)Cc1c(F)cccc1Cl | -7 | 6 | 1 | 4 | 0
COc1cc(/C=N/NC(=O)C(=O)/C=C2\NC3(CCCC3)Cc3ccccc32)ccc1O | -5 | x | 21 | 5 | 3
CCN(CC)c1ccc(NC(=S)NCC2CCCO2)cc1 (stereo not drawn) | -5 | 7 | 100* | 0 | -1
CCOc1ccc(C(=O)CC(Sc2ccc(C)cc2)C(=O)O)cc1 (stereo not drawn) | -14 | 4 | 95* | 2 | -1
CC(=O)c1ccc(NC(=O)c2ccc([N+](=O)[O-])o2)cc1 | 6 | 80* | -33 | x | x
CC(C)[C@H](N)c1nnc(SCC(=O)c2ccc(Cl)cc2)o1 | 15 | -6 | 98* | 0 | 2
O=C(NC1CC2CCC(C1)N2Cc1nnnn1Cc1ccco1)NC12CC3CC(CC(C3)C1)C2 (stereo not drawn) | -6 | x | 80* | -3 | 0
COc1ccc(-c2cn3cc(C(F)(F)F)cc(Cl)c3n2)cc1 | -4 | 127* | 44 | 4 | 1
CC(=O)/C(N=Nc1c(C)n(C)n(-c2ccccc2)c1=O)=C(\C)O | -3 | -8 | 66 | 0 | 0
COc1ccc(Cl)cc1Nc1nc(-c2sc(NC(=O)CC(C)C)nc2C)cs1 | 4 | 6 | -15 | 3 | 1
COc1cc(C(=O)NNC(=O)c2ccccc2OCc2c(C)noc2C)cc(OC)c1OC | x | x | x | 3 | 3
O=C(NNC(=S)NC(=O)c1ccccc1)c1cccc([N+](=O)[O-])c1 | -11 | 0 | 98* | 0 | 1
SMILES | Calb FLC | CSC inhib | ALR H2O2 inh | PP5 primary | PP1 inh
Oc1ccc(C2CNCCc3c2cc(O)c(O)c3Cl)cc1 (stereo not drawn) | -18 | 4 | 99*! | 2 | 3
C#CCn1c(=NC(=O)c2ccc(S(=O)(=O)N3CCCc4ccccc43)cc2)sc2cc(S(N)(=O)=O)ccc21 | -2 | x | 0 | 0 | 16*
CN1CCN(C(=O)/C=C/c2ccc(Cl)c(Cl)c2)CC1 | 9 | 0 | -6 | 1 | -1
CCOc1ccc(NC(c2ccccc2)P(=O)(OC)OC)cc1 (stereo not drawn) | -7 | 12 | 89* | 0 | -3
Oc1ccc(NCc2ccc(OCc3ccccc3)cc2)cc1 | 13 | 12 | 49 | x | x
COc1ccc(CCN(Cc2ccccn2)C(=S)Nc2ccccc2C)cc1OC | 10 | -1 | -6 | 0 | 0
Cc1c(NS(=O)(=O)c2ccc(N)cc2)c(=O)n(-c2ccccc2)n1C | 9 | -20 | 2 | -2 | 2
COc1ccccc1-c1sc2cc3c(cc2c1C#Cc1cncn1C)OCO3 | x | 138* | -1 | x | x
COc1ccc2[nH]c(C(=O)O)c(NS(=O)(=O)c3ccc(F)cc3)c2c1 | x | 4 | 90* | 2 | 0
O=CN1CCN(C(=O)Cc2ccc([N+](=O)[O-])cc2)CC1 | 6 | -26 | x | -2 | 2
O=C(O)C(c1ccccc1)N1C(=O)/C(=C/c2cccs2)SC1=S (stereo not drawn) | 3 | 3 | 98* | 0 | -1
C=CCn1c(=O)c(C(=O)NCCc2ccccc2)c(O)c2ccccc21 | -6 | 116* | -3 | -1 | 0
CCn1c(CNC(=O)c2cccs2)nnc1SCC(=O)Nc1ccc(Cl)cc1 | 10 | -8 | 97* | 1 | -3
Cc1ccccc1OCCC(=O)Nc1ccc(F)c(Cl)c1 | -20 | 11 | -34 | -2 | -2
CCOC(=O)C1=C(C)NC(C)=C(C(=O)OCC)C1c1ccc(C)o1 | -2 | -7 | 2 | 4 | -1
Cc1nc(-c2ccc(S(=O)(=O)N3CCCCCC3)cc2)cs1 | -5 | -17 | -2 | 4 | -1
CCOC(=O)c1nnn(-c2nonc2-n2cccc2)c1C | -3 | -8 | 1 | 0 | -4
CC(C)NC(=O)NC(=O)CSc1ncccn1 | 2 | 0 | 0 | -1 | 5
COc1cc(/C=C/C(=O)Nc2cccnc2)cc(OC)c1OC | 76* | -7 | 6 | 1 | 1
O=C1CCCc2c1[nH]c1ccc(CN3CCCCC3)cc21 | 2 | -1 | x | -2 | -5
Cc1cc(S(=O)(=O)Nc2c(C)ccc3nsnc23)ccc1F | 4 | 0 | -6 | 0 | -2
Cn1c(/C(C#N)=C/C2CC=CCC2)nc2ccccc21 (stereo not drawn) | 23 | 4 | 16 | 1 | -2
COc1ccc(NC(=O)CSc2nc3[nH]c(=O)cc(O)c3s2)cc1OC | x | x | 99* | -1 | -2
Cc1onc(C(=O)N2CCN(c3ccccc3F)CC2)c1-c1ccccc1Cl | -5 | -3 | x | 1 | 2
Cc1nn(C)c(C)c1NC(=O)CSc1nc(C2CC2)nc2c1cnn2-c1ccccc1 | -8 | -8 | 3 | 4 | -4
SMILES | Calb FLC | CSC inhib | ALR H2O2 inh | PP5 primary | PP1 inh
Cc1cc(C)c(S(=O)(=O)Nc2ccc(O)c(Sc3ncn[nH]3)c2)c(C)c1 | 16 | -8 | 99* | 1 | 1
O=C(N/N=C/c1cc([N+](=O)[O-])ccc1O)c1ccncc1 | 1 | -3 | -2 | -1 | -2
O=C(CN1C(=O)C2CC=CCC2C1=O)Nc1ccc(-c2nnc3n2CCCCC3)cc1 (stereo not drawn) | -3 | -10 | 2 | 2 | -2
COC(=O)c1cc(Br)c(=O)n(CCc2ccc(O)cc2)c1 | 21 | -11 | 90* | 2 | -3
COc1cc(/C=C2\SC(=O)N(CC(=O)Nc3cccc(C)c3)C2=O)ccc1OC(C)C(=O)O (stereo not drawn) | 3 | 4 | 7 | 0 | -1
CCCOc1ccc(C(=O)NNC(=S)NC(=O)c2ccccc2)cc1 | 71 | 47 | 22 | -1 | 0
O=C(C1=C[C@H](c2ccc(C(F)(F)F)cc2)C[C@H](OCc2ccc(CO)cc2)O1)N1CCN(Cc2ccc3c(c2)OCO3)CC1 | 6 | 80* | -9 | 3 | 7
